Records with an inconclusive call do not appear. Activity calls are given as the source filed them. How the source made its calls: active means hit-call score of the fitted dose curve at least 0.9, where 1 is the maximum; inconclusive means response in the unintended direction; inactive means score below 0.9.

In general, AC50 refers to the midpoint of the concentration-response curve, whichever way the signal moves.

Sequence of Nuclear receptor subfamily 1 group I member 2 (Homo sapiens) (O75469 whole entry, looked up): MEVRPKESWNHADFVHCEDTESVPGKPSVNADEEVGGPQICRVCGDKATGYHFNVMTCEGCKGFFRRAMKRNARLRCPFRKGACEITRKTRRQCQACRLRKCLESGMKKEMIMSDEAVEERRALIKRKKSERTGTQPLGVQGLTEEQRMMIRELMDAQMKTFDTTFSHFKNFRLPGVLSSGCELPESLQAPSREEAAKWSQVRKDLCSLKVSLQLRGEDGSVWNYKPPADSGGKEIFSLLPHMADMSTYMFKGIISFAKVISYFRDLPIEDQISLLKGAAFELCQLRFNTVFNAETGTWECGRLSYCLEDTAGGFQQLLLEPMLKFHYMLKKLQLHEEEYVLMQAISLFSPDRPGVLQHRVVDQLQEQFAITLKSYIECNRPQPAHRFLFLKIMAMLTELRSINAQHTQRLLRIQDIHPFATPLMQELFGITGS

The test addresses Nuclear receptor subfamily 1 group I member 2 (Homo sapiens) (UniProt O75469). The test is described as follows: ATG_PXR_TRANS: Attagene TRANS-FACTORIAL HepG2 Assay for human Pregnane X Receptor (PXR) (AID 2283008). As for the experimental part:
ATG_TRANS is a cell-based, multiplexed-readout assay that uses HepG2, a human liver cell line, with measurements taken at 24 hours after chemical dosing in a 24-well plate.ATG_PXR_TRANS is one of 30 assay component(s) measured or calculated from the ATG_TRANS assay. It is designed to make measurements of mRNA induction, a form of inducible reporter, as detected with fluorescence intensity signals by Reverse transcription polymerase chain reaction (RT-PCR) and Capillary electrophoresis technology.Data from the assay component ATG_PXR_TRANS was analyzed into 1 assay endpoint. This assay endpoint, ATG_PXR_TRANS, was analyzed in the positive analysis fitting direction relative to DMSO as the negative control and baseline of activity. Using a type of inducible reporter, measures of mRNA for gain-of-signal activity can be used to understand the reporter gene at the transcription factor-level as they relate to the gene NR1I2. Furthermore, this assay endpoint can be referred to as a primary readout, because this assay has produced multiple assay endpoints where this one serves a reporter gene function. To generalize the intended target to other relatable targets, this assay endpoint is annotated to the nuclear receptor intended target family, where the subfamily is non-steroidal.
Human liver HepG2 cells are transiently transfected with multiple reporter transcription units (MRTUs) in 6-well plates using FuGene 6 reagent (Roche; 3 ml FuGene/1 mg DNA). The MRTU constructs are regulated by a cis-regulating element (promoter). […] A major difference between the CIS and TRANS system is that in CIS activities of endogenous TFs are measured, whereas the TRANS assay evaluates changes in activities of exogenous, chimeric NR-Gal4 proteins. […] At the end of 24 hour incubation, total RNA was isolated using TriZol reagent (Invitrogen). The isolated RNA is then reverse-transcribed using oligo(dT) primer and Mo-MLV reverse transcriptase (Invitrogen) with DNAse I (Ambion) treatment for 30 min. The one-tenth of the produced cDNA was amplified by PCR using Taq DNA polymerase (Invitrogen) and two reporter sequence-specific primers. The PCR products were fluorescently labeled by primer extension with 6-arboxyfluorescein (6-FAM) 5'-labeled reporter sequence-specific primer (2 min at 95 C, 20 s at 68 C and 10 min at 72 C) and these products were digested with 5U of HpaI (New England Biolabs) for 2h at 37 C. The fragments were purified using Qiaquick PCR columns (Qiagen), analyzed on an ABI 3130xL genetic analyzer (Applied Biosystems) with peak positions identified by using a set of X-rhodamine (ROX)-labeled MapMarker1000 molecular weight standards (BioVentures). The raw capillary electrophoresis data was processed using Attagraph software (Attagene).
Take `COc1ccc(/C=C/S(=O)(=O)NC(=O)c2ccc(C)cc2Cl)cc1`: the compound was called inactive.
Consider `O=C(OC[C@H]1O[C@@H](OC(=O)c2cc(O)c(O)c(OC(=O)c3cc(O)c(O)c(O)c3)c2)[C@H](OC(=O)c2cc(O)c(O)c(OC(=O)c3cc(O)c(O)c(O)c3)c2)[C@@H](OC(=O)c2cc(O)c(O)c(OC(=O)c3cc(O)c(O)c(O)c3)c2)[C@@H]1OC(=O)c1cc(O)c(O)c(OC(=O)c2cc(O)c(O)c(O)c2)c1)c1cc(O)c(O)c(OC(=O)c2cc(O)c(O)c(O)c2)c1`, for which the compound was classed as inactive.
In the case of `Cn1cnc([N+](=O)[O-])c1Sc1ncnc2nc[nH]c12`, the AC50 was 29.8 µM (active).
Take `O=C(O)CCN(C1(C(=O)NO)CCCC1)S(=O)(=O)c1ccc(Oc2ccc(F)cc2)cc1`: the result was inactive.
Regarding `CCCCCCCCO`, the compound was called inactive.
Consider `CC[C@H]1CC[C@H](NCc2cc3c(cc2OC)[C@H]2C[C@H]2C(=O)N3C)[C@H](c2ccccc2)N1`, for which the AC50 was 3.94 µM (active).
With `Cc1[nH]cnc1C[C@H]1CCc2c(C)c3ccccc3n2C1=O`, the outcome was inactive.
As for `C=CC(=C)CCC=C(C)C`, the result was inactive.
On to `C1N2CN3CN1CN(C2)C3`, for which the call was inactive.
As to `O=C1CCCCCN1`, the outcome was inactive.
In the case of `C=CCCCCCCCCC(=O)O`, the result was inactive.
For `CC(=O)OC[C@H]1O[C@@](COC(C)=O)(O[C@H]2O[C@H](COC(C)=O)[C@@H](OC(C)=O)[C@H](OC(C)=O)[C@H]2OC(C)=O)[C@@H](OC(C)=O)[C@@H]1OC(C)=O`, the call was inactive.
On the same count and under the same terms, under `Fc1ccccc1[C@@H](F)COC1CCC(Nc2ncnc3[nH]ncc23)CC1` (stereo not given in full) stands “inactive”.
`CC/C(=C\C(=N/O)C(N)=O)C(C)[N+](=O)[O-]` (stereo not given): the call was inactive.
As to `CCn1nc(Cc2ccccc2)cc1C1CCN(C[C@H]2C[C@H](N(C)[C@@H](C(=O)O)C(C)C)C[C@@H]2c2cccc(F)c2)CC1`, the result was inactive.
On to `COc1ccc2sc(C(=O)Nc3nnn[nH]3)c(OC(C)C)c2c1`, for which the compound was classed as inactive.
Still for that read-out and setting: under `CCCN(C1CCN(C(=O)C2CCNCC2)CC1)[C@@H]1CCc2ccc(OC)cc2C1` stands “inactive”; under `CCOC(=O)CC(CC(=O)OCC)(OC(C)=O)C(=O)OCC`, “inactive”.
Regarding `COC(=O)c1c(Cl)c(Cl)c(C(=O)OC)c(Cl)c1Cl`, the compound was classed as inactive.
As to `O=C(O)CC(O)C(=O)O` (stereo not given), the compound was called inactive.
As to `CC[C@H](C)C(=O)O[C@H]1C[C@@H](C)C=C2C=C[C@H](C)[C@H](CC[C@@H]3C[C@@H](O)CC(=O)O3)[C@H]21`, the AC50 is 2.51 µM (active).
For `O=C(NS(=O)(=O)/C=C/c1ccccc1)c1ccc(F)cc1Cl`, the AC50 was 16.2 µM (active).
As for `CN(C)c1ccc(N=NS(=O)(=O)O)cc1`, the compound was classed as inactive.
On to `CC(O)CN(CCN(CC(C)O)CC(C)O)CC(C)O` (stereo not given), for which the result was inactive.
For `Nc1ccc(Nc2ccccc2)cc1`, the compound was called inactive.
Regarding `Cn1c(=O)cc(Oc2ccc(F)cc2F)c2cnc(NCC(C)(C)O)nc21`, the call was inactive.
Regarding `CCCCCCCCCCCCc1ccccc1`, the compound was classed as inactive.
On to `O=C(O)c1cccc(N(Cc2cccnc2)c2ccc(OC(F)F)c(OC(F)F)c2)c1`, for which the AC50 was 11.1 µM (active).
In the case of `CC(C)=CCC/C(C)=C\CO`, the AC50 was 8.73 µM (active).
With `CCOC(=O)c1ccc(C2CCC(NC[C@H](O)COc3ccc(O)c(NS(C)(=O)=O)c3)CC2)cc1` (stereo not given in full), the AC50 was 33 µM (active).
The same measure, in the same setting: under `CNS(=O)(=O)c1cc(C(=O)N2CCC(CCN3C4CCC3CC(n3c(C)nc5ccccc53)C4)(c3cccc(F)c3)CC2)c(Cl)cc1F` (stereo not given) stands 0.779 µM (active); under `CC(C)(O)c1coc(S(=O)(=O)NC(=O)Nc2c3c(cc4c2CCC4)CCC3)c1`, 19.3 µM (active).
As to `CC(C)CCO`, the compound was classed as inactive.
Turning to `CC1=CC(=O)CC(C)(C)C1`, the outcome was inactive.
As for `COCCOc1cc2cc(C(=O)NC3CCN(C(C)C)CC3)n(CC(=O)Nc3ccc(Cl)cn3)c2cn1`, the call was inactive.
For the compound `CC(C)=CCC/C(C)=C/CO`, the call was inactive.
For `CCCCC(CC)COC(=O)CCCCCCCCC(=O)OCC(CC)CCCC` (stereo not given), the result was inactive.
In the case of `CC(C)CC(C)(O)C#CC(C)(O)CC(C)C` (stereo not given), the AC50 is 11.9 µM (active).
With `CC(C)c1cccc(C(C)C)c1N1C(=O)c2ccc(O)cc2C1=O`, the AC50 is 0.242 µM (active).
Consider `Cc1ccc(S(=O)(=O)O)cc1C`, for which the compound was classed as inactive.

The values are drawn from PubChem BioAssay (EPA / NIEHS).
